# Test results taken from PubChem BioAssay AID602441 (National Center for Advancing Translational Sciences (NCATS), 2012).
# Hit rate of the full screen: of about 1,300 compounds, fewer than 10 were called active. Inconclusive results (about 9%) are left out. The call rests on the fitted dose curve; in most records, active means well fitted curve in the direction sought with a large enough effect; inconclusive means small, poorly fitted or top-dose-only effect, or another doubt; inactive means no such curve, though single readings can be large or run the other way. Only a sample is shown. A call without a number means that no potency is given here.
# Assay: qHTS for antagonists of the Thyroid Stimulation Hormone Receptor: Hit Validation in Parental Cell Line
# Conditions: parental HEK293 cells lacking TSHR, counter-screen; series mostly up to 56.9 µM
# Source text: The thyroid-stimulating hormone receptor (TSHR) is a member of the 7 trans-membrane-spanning receptor (7TMR) family of cell surface receptors. TSHR-mediated hyperthyroidism is important in thyroid pathology. The development of small molecule antagonists of TSHR may lead to therapeutic approaches for TSHR-mediated hyperthyroidism caused by constitutively activating mutations or stimulating auto-antibodies associated with Graves' disease. Graves' disease is the leading cause of hyperthyroidism and is caused by autoantibodies that stimulate TSHR (TsAbs) causing thyroid growth and unregulated overproduction of thyroid hormones and existing treatments have liabilities (agranulocytosis). In addition, TSHRs are known to be expressed in multiple extrathyroidal tissues including bone, brain, kidney, testis, fat and cells of the immune system but the role of the TSHR in these tissues is not clear. Therefore, TSHR antagonists/inverse agonists could be used as probes of extrathyroidal TSHR function. Finally, TSHR inverse agonists, which are a subclass of antagonists that inhibit agonist-independent (or basal or constitutive) TSHR signaling, could be used to inhibit TSH-independent signaling in patients with recurrent or metastatic thyroid cancer who are receiving thyroid hormone to suppress TSH.
# In collaboration between scientist from the NCGC and the NIDDK, a miniaturized HTRF high-throughput screen was developed. It's a cell based assay, where an anti cAMP antibody contains a fluorescent cryptate tag (excitation 337 nm; emission 620 nm) and the acceptor is cAMP-d2 (excitation 620 nm; emission 665 nm). When antibody and cAMP-d2 interact and are excited by a 337 nm light, a FRET occurs resulting in emission at 665 nm. The assay is competition between cAMP-d2 and cAMP (from the cell lysate). The homogeneous protocol allows for one step dispense after stimulation that is automation friendly. This is a hit validation assay in a counterscreen using parental HEK 293 cells lines.
# NIH Chemical Genomics Center [NCGC]
# NIH Molecular Libraries Probe Centers Network [MLPCN]
# Assay Provider: Marvin Gershengorn, NIDDK
# An anti cAMP antibody contains a fluorescent cryptate tag (excitation 337 nm; emission 620 nm) and the acceptor is cAMP-d2 (excitation 620 nm; emission 665 nm). When antibody and cAMP-d2 interact and are excited by a 337 nm light, a FRET occurs resulting in emission at 665 nm. The assay is competition between cAMP-d2 and cAMP (from the cell lysate). The homogeneous protocol allows for one step dispense after stimulation that is automation friendly. This assay uses parental HEK-EM 293 cells
# Potency means the concentration at half of the fitted maximal effect.
row,Compound,Potency
1,Cc1cc(NC(=O)c2cc(-c3ccco3)on2)nn1Cc1ccc(Cl)cc1,inactive
2,O=C(Nc1ccc(N=Nc2ccccc2)cc1)c1ccccc1Cl,inactive
3,Cc1ccccc1-n1sc2cc(F)ccc2c1=O,inactive
4,O=C1NC(=S)N(C(=O)c2ccc(F)cc2)/C1=C/c1ccccc1,inactive
5,COc1ccc(Cn2nnnc2C(C(C)C)N2CCN(c3ccccc3OC)CC2)cc1 (configuration not stated),inactive
6,CN(C)c1ccc(/C=C/c2cc[n+](C)cc2)cc1,inactive
7,COc1ccc(NS(=O)(=O)c2cccc(NC(=O)C3=NN(c4ccccc4)C(=O)CC3)c2)cc1,inactive
8,COc1ccccc1NS(=O)(=O)c1cc(NC(=O)c2ccc3c(c2)OCCO3)ccc1C,inactive
9,O=C(CN1C(=O)c2ccccc2S1(=O)=O)NCCSCc1cccc(Cl)c1,inactive
10,Cc1ccc(NC(=O)COc2cccc3c2OC(C)(C)C3)c(O)c1,inactive
11,Cc1c(Nc2cc(Cl)c3nonc3c2[N+](=O)[O-])c(=O)n(-c2ccccc2)n1C,inactive
12,Cc1ccc(C(=O)COC(=O)CCN2C(=O)C3C4CCC(C4)C3C2=O)cc1[N+](=O)[O-] (configuration not stated),inactive
13,Cc1ccccc1CS(=O)(=O)c1ncc(Cl)c(C(=O)Nc2ccc(F)cc2)n1,inactive
14,CC(=O)c1c(C)[nH]c(C(=O)COc2cc(C)ccc2C(C)C)c1C,inactive
15,CCN(CC)c1ccc2nc3ccccc3[n+](CC)c2c1,13.5 µM (active)
16,CC(Oc1ccc(Cl)cc1Cl)C(=O)Nc1cccnc1 (configuration not stated),inactive
17,COc1ccc(/C=C2/SC(=S)NC2=O)cc1OCc1ccccc1,inactive
18,COc1ccc2nc(C)cc(N3CCN(S(=O)(=O)c4ccccc4F)CC3)c2c1,inactive
19,COc1ccc(-c2sc3ccc(N4CCOCC4)cc3c2C#CCO)cc1,inactive
20,CC(CNC(=O)c1cc(COc2ccc3ncccc3c2)on1)c1ccccc1 (configuration not stated),inactive
21,Cc1ccc(OC(F)F)c(NC(=O)Nc2cccc(C(F)(F)F)c2)c1,inactive
22,O=C(NCc1ccc2c(c1)OCO2)C12CN(Cc3ccccc3)CC1C(c1cccc([N+](=O)[O-])c1)=NO2 (configuration not stated),inactive
23,Cc1ccc(CN2CCc3c(OCc4ccc(F)cc4)cccc3C2=O)cc1,inactive
24,COc1ccc(C(=O)N2CCN(c3ccc([N+](=O)[O-])c(NCCc4ccc(OC)c(OC)c4)c3)CC2)cc1,inactive
25,CCOC(=O)c1cc(C(=O)Nc2sc3c(c2C#N)CCCC3)nn1C,inactive
26,Cc1sc(N/N=C/c2cccnc2)nc1-c1ccccc1,inactive

row,Compound,Potency
1,O=S(=O)(c1ccc(Cl)cc1)N1CCN(c2ncnc3sccc23)CC1,inactive
2,Cc1cc(NC(=O)c2cccc(S(=O)(=O)N3CCOCC3)c2)c2ccccc2n1,inactive
3,CCOC(=O)c1c(NC(=O)/C=C/C(=O)O)sc(C)c1-c1ccc(F)cc1,inactive
4,CCCCCC/C(C)=C1/SC(=S)NC1=O,inactive
5,Cn1c2c(c(=O)n(C)c1=O)C(C(F)(F)F)(C(F)(F)F)N=C(c1ccc(Cl)cc1)N2,inactive
6,CN(c1ccc(OCC(=O)Nc2nc3ccccc3s2)cc1)S(=O)(=O)c1ccccc1,inactive
7,COc1ccc(S(=O)(=O)n2cnc3ccccc32)c(C)c1,inactive
8,C=CC[C@H](CC(=O)N(CCO)Cc1ccccc1)C(=O)N[C@H](COC(=O)[C@@H](CC=C)Cc1ccc(F)cc1)C(C)(C)C,inactive
9,Cc1[nH]c2ccccc2c1/C=C/c1cc[n+](C)cc1,inactive
10,COc1cccc(COc2cc3ccccc3nc2C)c1,inactive
11,O=C(Nc1nc(-c2cccs2)cs1)c1ccc(S(=O)(=O)N2CCCCC2)cc1,inactive
12,N#Cc1ccc(CN2CCN(C(=O)c3ccc(S(=O)(=O)N4CCCCCC4)cc3)CC2)cc1,inactive
13,C=CCC1(CC=C)CCCN1C(=O)c1cc(COc2ccc(C)nc2)on1,inactive
14,Cc1cc(=O)[nH]c(SCC(=O)Nc2ccc(Br)cc2)c1C#N,inactive
15,O=C(Cn1cnc2ccccc21)Nc1ccc2c(c1)OCCCO2,inactive
16,O=C(CSc1nc(-c2ccc(Cl)cc2)cs1)Nc1cccc([N+](=O)[O-])c1,inactive
17,Fc1ccc(/C=C2\CCCC3=C2Nc2ncnn2C3c2ccc(F)cc2)cc1 (configuration not stated),inactive
18,O=[N+]([O-])c1ccc(S(=O)(=O)c2ccccc2)nc1,inactive
19,O=[N+]([O-])c1ccc(NC(=S)NCc2ccc(F)cc2)cc1,inactive
20,COc1cccc(-c2nc(CS(=O)(=O)CC(=O)NC3CCCCCC3)c(C)o2)c1,inactive
21,CCN(Cc1ccccc1)c1ccc(/C=N/NC(=O)c2cccc(S(=O)(=O)N3CCOCC3)c2)cc1,inactive
22,CCCC(=O)OCCNc1cc(Sc2nc3ccccc3[nH]2)c2nonc2c1[N+](=O)[O-],inactive
23,O=[N+]([O-])c1ccc(NC(=S)NCCc2ccc(F)cc2)cc1,inactive
24,Cc1occc1-c1nnc(SCC(=O)Nc2nc(C(C)(C)C)cs2)o1,inactive
25,CC1CCC(C(C)C)C(OC(=O)Cn2c(-c3ccccc3)[n+](C)c3ccccc32)C1 (configuration not stated),inactive
26,CCOc1ccc2nc(NC(=O)c3ccc(OCC4CCCO4)cc3)sc2c1 (configuration not stated),inactive

row,Compound,Potency
1,O=C(Nc1nc(-c2ccc(S(=O)(=O)N3CCCCCC3)cc2)cs1)c1ccccc1,inactive
2,COc1ccc2ccccc2c1/C=N/NC(=O)c1nnn(-c2nonc2N)c1C(C)C,inactive
3,Cc1cccc(N(C(=O)c2nsc(Cl)c2Cl)C(C(=O)NC2CCCC2)c2ccc(O)cc2)c1C (configuration not stated),inactive
4,CC(C)c1ccc(OCC(=O)Nc2cccc3c2CCCC3)cc1,inactive
5,O=C(Nc1cccc(S(=O)(=O)N2CCCCC2)c1)c1ccc2c(=O)n3c(nc2c1)CCCCC3,inactive
6,COc1ccc(-c2csc(/C(C#N)=C\c3ccc(O)c([N+](=O)[O-])c3)n2)cc1OC,inactive
7,O=c1[nH]c(-c2ccccc2F)nc2c1sc(=S)n2Cc1ccccc1,inactive
8,CC(C)(C)c1cc2nc3c(c(=O)n2[nH]1)CN(Cc1ccccc1)C3=O,inactive
9,O=C(O)c1cccc(NC2=C(Cl)C(=O)c3ccccc3C2=O)c1,inactive
10,CCCCOc1ccc(/C=N/Nc2cc(N3CCOCC3)nc(C)n2)cc1,inactive
11,COc1ccc(CCNc2ncnc3sc(C)cc23)cc1OC,inactive
12,COc1ccc(-c2nc(NC(=O)c3cc(C(C)(C)C)nn3C)sc2C)cc1,inactive
13,Cc1cc2cc(CCNC(=O)c3ccc(S(=O)(=O)N4CCCC4)cc3)c(=O)[nH]c2cc1C,inactive
14,CC(C)Oc1ccc(C(=O)Nc2ccc(Cl)c(S(=O)(=O)Nc3ccc(Cl)cc3)c2)cc1,inactive
15,O=C(COC(=O)c1ccccc1SCC(=O)N1CCCC1)Nc1ccccc1,inactive
16,O=S(=O)(NCc1csc(-c2ccccc2)n1)c1ccc(Cl)s1,inactive
17,Cc1ccc(OCCSc2ncccn2)c(C)c1,inactive
18,Cc1ccc2nc(NC(=O)C3CCN(S(=O)(=O)c4cc([N+](=O)[O-])ccc4Cl)CC3)sc2c1,inactive
19,O=c1cc(-c2ccccc2)nc2c(-c3ccccc3)c(C(F)(F)F)[nH]n12,inactive
20,Clc1ccc2c(c1)-c1nnc(Br)n1-c1ccccc1S2,inactive
21,O=C(O)c1nn(CC(=O)N2CCN(c3ncc(C(F)(F)F)cc3Cl)CC2)c(=O)c2ccccc12,inactive
22,CCOc1cc(/C=C/c2ccc3cccc([N+](=O)[O-])c3n2)ccc1OCC(=O)N(C)C,inactive
23,O=C(c1ccco1)N1CCN(c2ncnc3c2nnn3Cc2ccccc2Cl)CC1,inactive
24,NS(=O)(=O)c1ccc(NCc2ccccc2OCc2ccccc2F)cc1,inactive
25,COc1ccc(N2CCN(C(=O)c3ccccc3N(C)S(=O)(=O)c3ccccc3)CC2)cc1,inactive
26,CN(C)S(=O)(=O)c1ccc(N2CCN(S(=O)(=O)c3ccc(F)cc3)CC2)c(Cl)c1,inactive

row,Compound,Potency
1,COc1cccc(C(=O)Nc2ccc(NC(=O)C3CCCCC3)nc2)c1,inactive
2,CC[n+]1ccc(/C=C/c2ccc(N(C)C)cc2)c2ccccc21,26.9 µM (active)
3,CCCC(=O)Nc1cccn(Cc2ccccc2Br)c1=O,inactive
4,Cc1ccc(/C=C/C(=O)Nc2ccc(Oc3ccccc3)cc2)o1,inactive
5,Cc1ccccc1-c1cc(C(=O)Nc2sc(C(=O)OC(C)C)c(C)c2C#N)c2ccccc2n1,inactive
6,O=[N+]([O-])c1cc(Br)c(O)c(/C=N/Nc2nnnn2-c2cccc3ccccc23)c1,inactive
7,CCSC1=NSC2=NC(=O)/C(=C\c3coc4ccccc4c3=O)C(=N)N12,inactive
8,C=CCN1C(=O)C(Cc2ccc(OC)cc2)S/C1=N/N=C/c1ccco1 (configuration not stated),inactive
9,Cc1nc2ccc(Nc3nc4cc(S(=O)(=O)N5CCOCC5)ccc4o3)cc2s1,inactive
10,COc1cc(/C=N/Nc2ccc(C(=O)O)cc2)ccc1O,inactive
11,Cc1csc2ncnc(N3CCN(S(=O)(=O)c4cccc(C(F)(F)F)c4)CC3)c12,inactive
12,O=C1c2ccccc2C(=O)N1CCCCSc1nnnn1-c1ccccc1,inactive
13,O=C(Nc1ccc2oc(-c3ccccc3F)nc2c1)c1ccc2c(c1)OCCO2,inactive
14,O=C(COc1ccc(Cl)cc1Cl)Nc1ccc(C(=O)Nc2ccccc2C(=O)O)cc1,inactive
15,Cc1ccc(NC(=O)c2ccccc2NS(=O)(=O)c2ccc(F)cc2)cc1S(=O)(=O)N1CCCCC1,inactive
16,COc1ccc(NC(=O)/C(Cl)=C(/Cl)S(=O)(=O)Cc2ccccc2)cn1,inactive
17,CN(C)S(=O)(=O)Oc1cccc(C(=O)Nc2ccc(Cl)c(Cl)c2)c1,inactive
18,CC(=O)c1ccc(N2CCN(C(=S)Nc3ccc(Oc4ccccc4)cc3)CC2)cc1,inactive
19,Cc1ccc(-c2csc(N(CCO)CCCn3c(C(F)(F)F)nc4ccccc43)n2)cc1,inactive
20,COc1ccc(S(=O)(=O)N2CCN(c3cccc(C)c3C)CC2)cc1,inactive
21,COc1ccc(-c2csc(NC(=O)c3ccccc3NS(=O)(=O)c3ccc(C)cc3)n2)cc1,inactive
22,CCOc1ccc(NS(=O)(=O)c2cc(NC(=O)c3cccc(C)c3)ccc2Cl)cc1,inactive
23,CC(C)(C)c1ccc(C(=O)CC(Sc2ccc(Cl)cc2)C(=O)O)cc1 (configuration not stated),inactive
24,N#C/C(=N\Nc1ccc(S(=O)(=O)N2CCCCCC2)cc1)C(N)=S,inactive
